Assay results as given in PubChem BioAssay (NCI).
The panel holds about 79,000 compounds, 15% with a hit somewhere; the sample as a whole holds those more often. Activity calls are given as the source filed them. Rule as the data show it: active = growth inhibition above about 70%; inactive = the rest.

Legend:
[1] = NCI Yeast Anticancer Drug Screen. Data for the rad50 strain (AID 155);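 also: 0% = growth of vehicle-only cultures of the same strain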; settings: S. cerevisiae rad50 strain growth inhibition, active compounds read high
Procedure, shortened: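 Compounds were tested on a yeast strain with an engineered DNA damage repair alteration; the reported value is growth inhibition normalised to vehicle treatment.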

[2] = NCI Yeast Anticancer Drug Screen. Data for the mec2-1 strain (AID 157); settings: S. cerevisiae mec2-1 strain, active compounds read high
Procedure, shortened: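 Vehicle-treated cultures served as reference for growth inhibition of compound-exposed mec2-1 yeast.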

[3] = NCI Yeast Anticancer Drug Screen. Data for the sgs1 mgt1 strain (AID 161);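 also: 0% = growth of cultures given vehicle only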; settings: S. cerevisiae sgs1 mgt1 strain, active compounds read high
Procedure, shortened: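 Inhibition of yeast growth, normalised to vehicle-treated controls, is reported for a strain bearing genetic alterations in DNA damage repair.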

[4] = NCI Yeast Anticancer Drug Screen. Data for the cln2 rad14 strain (AID 165);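 also: 0% = growth equal to vehicle treated cultures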; settings: S. cerevisiae cln2 rad14 strain, active compounds read high
Procedure, shortened: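 Each compound was tested on cln2 rad14 yeast. Inhibition of growth was calculated against vehicle-exposed controls.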

[5] = NCI Yeast Anticancer Drug Screen. Data for the bub3 strain (AID 167); settings: S. cerevisiae bub3 mutant strain, active compounds read high
Procedure, shortened: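 Growth of a checkpoint-deficient yeast mutant is measured after compound exposure. Values represent inhibition relative to vehicle.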

[6] = NCI Yeast Anticancer Drug Screen. Data for the mlh1 rad18 strain (AID 175); settings: S. cerevisiae mlh1 rad18 strain growth inhibition, active compounds read high
Procedure, shortened: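 Vehicle-treated cultures served as the reference for growth inhibition in a yeast strain carrying DNA damage repair alterations exposed to each compound.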

[7] = at 5.0 µM (retest, dose inferred, filed as 0.5)
[8] = at 50.0 µM (retest, dose inferred, filed as 5.0)

Measured: growth inhibition

N#C/C(=C\c1c(Cl)cccc1Cl)c1ccccc1
active: [6]; at 50.0 µM 70.7%
inactive: [1]; [7] 11% | [1]; [8] 37% | [1]; at 50.0 µM 64.3% | [2]; [7] -9% | [2]; [8] 13% | [2]; at 50.0 µM 29.3% | [3]; [7] 12% | [3]; [8] 33% | [3]; at 50.0 µM 42.5% | [4]; [7] 8% | [4]; [8] 35% | [4]; at 50.0 µM 23% | [5]; [7] 21% | [5]; [8] 62% | [5]; at 50.0 µM 45.8% | [6]; [7] -18% | [6]; [8] 55%

CC1(C)N=C(N)N=C(N)N1c1cccc(CCCCC(=O)CCl)c1
active: [1]; [8] 89% | [1]; at 50.0 µM 95.8% | [2]; [8] 72% | [2]; at 50.0 µM 95% | [3]; [8] 79% | [3]; at 50.0 µM 95.9% | [4]; at 50.0 µM 81.6% | [5]; at 50.0 µM 86.7% | [6]; [8] 91% | [6]; at 50.0 µM 97.8%
inactive: [1]; [7] 15% | [2]; [7] 0% | [3]; [7] -5% | [4]; [7] -5% | [4]; [8] 62% | [5]; [7] -5% | [5]; [8] 51% | [6]; [7] -18%

O=C1N[C@H]2[C@H](CS[C@H]2CCCCC(=O)N(CCP(c2ccccc2)c2ccccc2)CCP(c2ccccc2)c2ccccc2)N1
inactive: [1]; [7] 2% | [1]; [8] 41% | [1]; at 50.0 µM 59.4% | [2]; [7] 1% | [2]; [8] 27% | [2]; at 50.0 µM 16.4% | [3]; [7] 11% | [3]; [8] 47% | [3]; at 50.0 µM -5.85% | [4]; [7] 9% | [4]; [8] 23% | [4]; at 50.0 µM -18.8% | [5]; [7] 16% | [5]; [8] 34% | [5]; at 50.0 µM 7.8% | [6]; [7] -15% | [6]; [8] 8% | [6]; at 50.0 µM -26.7%

O=C(Nc1ccc(F)cc1)ON=C1CCCCC1
inactive: [1]; [7] 56% | [2]; [7] 46% | [3]; [7] 56% | [4]; [7] 33% | [5]; [7] 45% | [5]; [8] 66% | [6]; [7] 69%
active: [1]; [8] 99% | [1]; at 50.0 µM 90.2% | [2]; [8] 100% | [2]; at 50.0 µM 92.3% | [3]; [8] 99% | [3]; at 50.0 µM 91.5% | [4]; [8] 99% | [4]; at 50.0 µM 90.8% | [5]; at 50.0 µM 91.1% | [6]; [8] 99% | [6]; at 50.0 µM 90.4%

CCCCCCCCCCCCCCCCNc1ccn(C2CC(OP(=O)(O)OCC3OC(n4cc(CC)c(=O)[nH]c4=O)CC3O)C(CO)O2)c(=O)n1 (stereo not given)
inactive: [1]; at 50.0 µM 41.8% | [2]; [7] 26% | [2]; at 50.0 µM 12.8% | [3]; at 50.0 µM 58% | [4]; [7] 7% | [4]; [8] 64% | [4]; at 50.0 µM 39.5% | [5]; [7] -19% | [5]; at 50.0 µM 11.8% | [6]; [7] 59% | [6]; at 50.0 µM 16.3%
active: [1]; [7] 73% | [1]; [8] 97% | [2]; [8] 97% | [3]; [7] 94% | [3]; [8] 97% | [5]; [8] 92% | [6]; [8] 87%
